Compound activity as filed in PubChem.
Gli-Sufu antag: antagonists of Gli-Sufu signaling | Sufu-KO-LIGHT fibroblasts, Gli luciferase reporter luminescence | inhibition, % at 5 µM | AID 588413 | actives 0.74% (n = 340,000);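 active means inhibition above about 55%, limit read from the data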;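 further: 0% = DMSO-treated cells and 100% = wells with medium but no cells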
Beta apoptosis: beta cell apoptosis inhibition; AID 435005; INS-1E cytokine-induced death, ATP luminescence, 48 h; percent of positive-control rescue, neutral wells zero; protection from apoptosis, % (test concentration not listed); actives 0.8% (n = 300,000);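 active means Every replicate reaches about 75%, or at least half do and their mean reaches it too, limit read from the data; inconclusive means At least half of replicates reach the limit but their mean does not; inactive means Under half of replicates reach the limit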;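 further: 0% = cytokine-treated negative control wells and 100% = positive control rescue; higher means more ATP so stronger rescue from cytokine killing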
Shn3 inh set2: Schnurri-3 reporter inhibition in Clone20 osteoblasts | Clone20 osteoblast Shn3 3'UTR firefly luciferase, 24 h | inhibition, % at 12.5 µM | actives 0.52% (n = 360,000) | AID 588674;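 active means mean inhibition of at least 75% with every replicate also reaching 75%; inconclusive means mean inhibition at least 75% but some replicate below; inactive means mean inhibition below 75%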;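 further: 0% = median of neutral control wells and 100% = pilot-screen positive control compound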
Mdm2-MdmX inh: human Mdm2/MdmX binding inhibition; actives 3% (n = 330,000); inhibition, % at 8 µM; AID 485346; O15151+Q00987; SaOS-2 split-luciferase Mdm2/MdmX complementation, luminescence;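 active means inhibition of at least 50% at 8 µM in the primary screen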
Target sequence (O15151 whole entry, looked up): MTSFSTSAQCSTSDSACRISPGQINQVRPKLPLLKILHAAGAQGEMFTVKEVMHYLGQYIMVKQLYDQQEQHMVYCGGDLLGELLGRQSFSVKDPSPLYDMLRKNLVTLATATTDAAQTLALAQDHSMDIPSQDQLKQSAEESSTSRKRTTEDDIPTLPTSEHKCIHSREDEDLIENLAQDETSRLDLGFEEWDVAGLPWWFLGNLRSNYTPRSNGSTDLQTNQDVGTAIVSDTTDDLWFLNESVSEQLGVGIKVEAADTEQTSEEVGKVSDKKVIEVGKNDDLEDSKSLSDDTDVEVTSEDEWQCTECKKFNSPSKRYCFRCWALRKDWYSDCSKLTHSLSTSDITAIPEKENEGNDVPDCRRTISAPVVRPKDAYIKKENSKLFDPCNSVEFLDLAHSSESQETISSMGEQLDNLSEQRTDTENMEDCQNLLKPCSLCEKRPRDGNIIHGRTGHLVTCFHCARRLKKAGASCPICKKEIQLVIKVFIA
Target sequence (Q00987 whole entry, looked up): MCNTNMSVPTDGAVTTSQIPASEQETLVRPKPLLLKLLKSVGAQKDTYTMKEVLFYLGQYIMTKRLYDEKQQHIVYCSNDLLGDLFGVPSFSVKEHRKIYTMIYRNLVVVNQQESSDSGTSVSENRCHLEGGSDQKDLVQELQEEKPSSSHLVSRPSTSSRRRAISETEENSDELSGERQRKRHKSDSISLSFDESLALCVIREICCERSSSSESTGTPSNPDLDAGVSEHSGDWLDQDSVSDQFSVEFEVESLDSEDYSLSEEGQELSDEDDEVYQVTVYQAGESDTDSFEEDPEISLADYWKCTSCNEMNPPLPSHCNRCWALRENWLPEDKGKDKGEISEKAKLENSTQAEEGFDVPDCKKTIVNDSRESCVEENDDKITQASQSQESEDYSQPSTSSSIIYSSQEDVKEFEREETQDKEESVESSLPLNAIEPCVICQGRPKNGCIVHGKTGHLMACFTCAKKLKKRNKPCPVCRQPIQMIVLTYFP
PAX8 reporter: lowers PAX8-driven luciferase in RMG-I cells. RMG-I TPO-luciferase reporter, SteadyGlo, 24 h. inhibition, % at 12.6 µM. actives 1.2% (n = 360,000);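 active means mean replicate inhibition at least 60% with every replicate also reaching 60%; inconclusive means only one of the two criteria is met; inactive means mean below 60% and not all replicates reaching 60%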;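 further: luciferase light reporting Pax8 driven TPO promoter activity; plate controls were median of neutral control wells for no effect and mitoxantrone controls for full effect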
CSC inhib: blocks cancer stem cells. cancer stem cell-like cells viability, luminescence. inhibition, % at 7.5 µM. actives 1.1% (n = 300,000); in the data active means inhibition above about 75%; inconclusive means no clear call, values can overlap the other calls; tested in HMLE shEcad cells
Mdm2-MdmX conf: human Mdm2/MdmX binding inhibition, confirmed. shares compounds with Mdm2-MdmX inh. luminescent assay. inhibition, % at 8 µM. actives 55% (n = 10,000). AID 489028; in the data active means inhibition above about 40%
FLuc counter: counter-screen for Mdm2/MdmX inhibitors: full-length luciferase; shares compounds with Mdm2-MdmX inh; inhibition, % at 8 µM; SaOS-2 full-length luciferase counterscreen, luminescence; actives 77% (n = 6,200); AID 504607;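 active means mean inhibition at 8 µM reaching about 37%, which flags the compound as non-specific, limit read from the data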;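 further: p53-null SaOS-2 cells with luciferase driven by a doxycycline-inducible promoter; compound on cells about two nights before reading with doxycycline added after day one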
* = called active by the depositor; ? = inconclusive; . = no result shown. Shown are actives, neighbours in structure and some others; about 4% of the full set was active somewhere.

SMILES	Gli-Sufu antag	Beta apoptosis	Shn3 inh set2	Mdm2-MdmX inh	PAX8 reporter	CSC inhib	Mdm2-MdmX conf	FLuc counter
Cc1ccc(N=Cc2nc(/C=C/c3cccc([N+](=O)[O-])c3)oc2O)cc1	1	-4	-23	94*	.	.	19	.
CC(C)CC#Cc1cnc2c(c1)C(=O)N([C@H](C)CO)C[C@H](C)[C@H](CN(C)Cc1ccccc1)O2	.	.	.	.	-27	.	.	.
COc1cc(O)c(CC=C(C)C)c(O)c1C(=O)CCc1ccc(O)cc1	9	.	-3	55*	.	-6	3	.
C[C@@H]1CCCCO[C@H](CN(C)C(=O)CCC(F)(F)F)[C@H](C)CN([C@H](C)CO)C(=O)c2cc(NS(=O)(=O)c3ccc(F)cc3)ccc2O1	.	.	.	.	9	.	.	.
CN1C(=O)[C@@H]2C[C@@]3([C@@]45C[C@H]6C(=O)N(C)[C@@H](Cc7ccccc7)C(=O)N6[C@@H]4Nc4ccccc45)c4ccccc4N[C@H]3N2C(=O)[C@@H]1Cc1ccccc1	9	0	-5	6	12	5	.	.
C#C[C@]1(O)CC[C@H]2[C@@H]3CCc4cc(OC)ccc4[C@H]3CC[C@@]21C	-16	-1	-9	2	-32	2	.	.
Cc1nn(-c2ccccc2Cl)c(Cl)c1/C=N/Nc1nc2ccccc2s1	86*	7	83	87*	2	27	96*	56*
CC1=NNC(=O)/C1=C\c1cn(-c2ccccc2)nc1-c1ccc(Cl)cc1	3	107*	24	100*	.	102*	47*	3
Cc1ccccc1S(=O)(=O)N1CCCCN2[C@H](CO)[C@@H](c3ccc(-c4cccc(F)c4)cc3)[C@@H]2C1	.	.	.	.	-6	.	.	.
COc1cc(NC(=O)c2ccc(F)cc2)c(OC)cc1Cl	-4	.	7	11	19	-7	.	.
O=C(C[C@@H]1C[C@@H]2c3cc(NC(=O)C4CCC4)ccc3O[C@@H]2[C@H](CO)O1)NCc1ccccc1F	.	.	.	.	-6	.	.	.
O=C(NCc1ccccc1Cl)c1cccc2c1C(=O)c1ccc(-c3ccc(OC(F)(F)F)cc3)cc1S2(=O)=O	-5	16	47	68*	.	65	6	.
COc1cc(C(=O)O/N=C(\N)c2cccc([N+](=O)[O-])c2)cc(OC)c1OC	4	.	-9	74*	-77	-4	36	103*
COc1cc2ccccc2cc1C(=O)Nc1sc2c(c1C(N)=O)CCN(C(C)C)C2	.	112*	5	100*	.	95*	42*	48*
CC(=O)NC(c1ccc(F)cc1)c1cccnc1 (stereo not drawn)	-5	2	10	-10	.	-7	.	.
CS(=O)(=O)c1nc(-c2cccs2)cc(C(F)(F)F)n1	.	91*	.	100*	.	100*	99*	1
CCc1cc2c(C)ccc(C)c2nc1SCC(=O)Nc1c[nH]c(=O)[nH]c1=O	-1	10	7	56*	-7	24	24	.
O=C(NC1CCCCC1)c1n[nH]c2c1CCCCC2	-30	5	48	71*	55	.	69*	65*
O=C(C[C@@H]1C=C[C@H](NC(=O)C2CCC2)[C@@H](CO)O1)NCCCN1CCOCC1	.	.	.	.	1	.	.	.
COc1cc(CC(=O)OCC(=O)c2ccc3c(c2)OCCO3)cc(OC)c1OC	-1	39	18	66*	.	-4	54*	101*
CC(C)C[C@H]1CN=C(N(C)C)N1CC(C)C	17	0	19	15	-7	-5	.	.
Cn1cc(C(=O)c2ccc(Cl)cc2Cl)cc1C(=O)N/N=C(\N)COc1ccc(Cl)cc1	-2	21	18	64*	70*	32	40*	43*
COc1cc([C@@H]2c3cc4c(cc3[C@@H](O[C@@H]3O[C@@H]5CO[C@@H](C)O[C@H]5[C@H](O)[C@H]3O)[C@H]3COC(=O)[C@H]23)OCO4)cc(OC)c1O	82*	11	81	78*	28	64	60*	32
C[C@@H]1[C@H]2[C@@H]3CC[C@@H](C3)[C@H]2CN[C@H]1c1cn(Cc2ccccc2)c2ccccc12	-3	.	-1	54*	15	.	31	.
